Inconclusive results are not listed. Active and inactive are the calls of the source. Unless noted, the call rests on the fitted dose curve; in most records, active means well fitted curve in the direction sought with a large enough effect in the repeat runs; inconclusive means weak or mixed curves; inactive means no such curve, though single readings can be large; an effect the other way counts as inactive or inconclusive.
Tests used:
[1] = target: Estrogen receptor (Homo sapiens) (UniProt P03372); assay: qHTS assay to identify small molecule agonists of the estrogen receptor alpha (ER-alpha) signaling pathway in the presence of an antagonist (AID 1259383; calls by dose curve; further: top concentration of the series differs between compounds; nearly all actives have a fitted effect of over 15% in size)
Method in brief: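 ER-alpha agonism measured under antagonist challenge: 10.0nM ICI-182,780 (final) plus compound, 15 concentrations, 22hr, VM7Luc4E2 ERE-luciferase cells. Read by luminescence.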

[2] = qHTS assay to identify small molecule agonists or antagonists of the thyroid stimulating hormone receptor (TSHR) signaling pathway - wild type cell line counter screen (AID 1259384; calls by dose curve)
Method in brief: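 Counter screen in untransfected Hek293: compounds (15-point titration, triplicate) plus phosphodiesterase inhibitor Ro20-1724 added after 18 h plating; 30 min RT. Intracellular cAMP via competitive d2/cryptate immunoassay, 1 h incubation.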

[3] = target: Thyrotropin receptor (Homo sapiens) (UniProt P16473); assay: qHTS assay to identify small molecule antagonists of the thyroid stimulating hormone receptor (TSHR) signaling pathway (AID 1259385; calls by dose curve; further: nearly all actives have a fitted effect of over 20% in size)
Method in brief: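 Antagonist mode: compound-treated TSHR-expressing HEK293 cells were stimulated with 1.5 ng/mL TSH (final) in presence of Ro20-1724 for 30 min at RT. HTRF cAMP detection after 1 h; each compound tested at 15 concentrations, triplicate.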

[4] = qHTS assay to identify small molecule agonists of the estrogen receptor alpha (ER-alpha) signaling pathway in the presence of an antagonist - cell viability counter screen (AID 1259386);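 further: series mostly up to about 92 µM; cells exposed to compounds for 22 h at 37 °C before the viability read; nearly all actives have a fitted effect of over 30% in size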
Method in brief: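 Steps: 5-day stripped-FBS culture; seed and incubate 24hr; add ICI-182,780 (10.0nM final); pin 15-point compound titration; incubate 22hr at 37C; add CellTiter-Fluor at 21hr; read fluorescence.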

[5] = target: Progesterone receptor (Homo sapiens) (UniProt P06401); assay: qHTS assay to identify small molecule agonists of the progesterone receptor (PR) signaling pathway (AID 1346784; calls by dose curve; further: nearly all actives have a fitted effect of over 30% in size)
Method in brief: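 HEK 293T PR-UAS-bla reporter cells, 2% charcoal-stripped FBS; 6 hr settle at 37C/5% CO2, compound (DMSO) 16 hr, LiveBLAzer B/G FRET substrate 2 hr RT, fluorescence intensity read.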

[6] = target: Progesterone receptor (Homo sapiens) (UniProt P06401); assay: qHTS assay to identify small molecule antagonists of the progesterone receptor (PR) signaling pathway (AID 1346795; active means well fitted inhibition curve with a large enough effect in the signal ratio in the repeat runs, not every such curve was filed as active; the % refers to the signal ratio)
Method in brief: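 Beta-lactamase reporter, HEK293T PR-UAS-bla line; 2% charcoal-stripped FBS; 6 hr pre-incubation, 37C/5% CO2. Compound + R5020 1 nM final, 16 hr. LiveBLAzer B/G FRET substrate, 2 hr RT; fluorescence intensity read.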

[7] = qHTS assay to identify small molecule antagonists of the progesterone receptor (PR) signaling pathway - cell viability counter screen (AID 1346798); further: series mostly up to about 92 µM; nearly all actives have a fitted effect of over 50% in size
Method in brief: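 Luminescence readout (CellTiter-Glo, 30 min, RT) of viability in PR-UAS-bla HEK293T cells exposed to compound and R5020 agonist for 16 hr at 37C, 5% CO2; run in the same wells as the beta-lactamase reporter read.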

[8] = qHTS assay to identify small molecule agonists of the progesterone receptor (PR) signaling pathway - cell viability counter screen (AID 1346799; calls by dose curve; further: nearly all actives have a fitted effect of over 45% in size)
Method in brief: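 HEK293T PR-UAS-bla, 3,000 cells/well, 2% charcoal-stripped FBS; 6 h settle, compound 16 h at 37C/5% CO2; LiveBLAzer 2 h RT, then CellTiter-Glo 30 min RT, luminescence read.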

[9] = qHTS assay to identify small molecule antagonists of the TGF-beta/Smad signaling pathway - cell viability counter screen (AID 1346824); further: nearly all actives have a fitted effect of over 50% in size
Method in brief: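 Cytotoxicity counter-screen run in the same wells as the beta-lactamase Smad reporter read: CellTiter-Glo luminescence after 30 min at room temperature. HEK 293T SBE-bla cells had 5 hr compound exposure at 37 C with TGF-beta1 (0.25 ng/mL stock).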

[10] = qHTS assay to identify small molecule agonists of the TGF-beta/Smad signaling pathway - cell viability counter screen (AID 1346829); further: top concentration of the series differs between compounds; nearly all actives have a fitted effect of over 45% in size
Method in brief: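 CellTiter-Glo luminescence readout; SBE-bla HEK 293T cells, overnight plating, compound 5 hr at 37 C/5% CO2, then bla substrate 2 hr RT, then CellTiter-Glo 30 min RT.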

[11] = qHTS assay to identify small molecule agonists of the TGF-beta/Smad signaling pathway (AID 1346859; active means well fitted activation curve with a large enough effect in the signal ratio in the repeat runs, not every such curve was filed as active; the % refers to the signal ratio; further: series mostly up to about 77 µM)
Method in brief: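 Read-out: fluorescence at 460 and 530 nm (405 nm excitation) after a 2 hr room-temperature incubation with beta-lactamase FRET substrate. SBE-bla HEK 293T cells had been treated with test compounds for 5 hr at 37 C.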

[12] = target: Thyrotropin-releasing hormone receptor (Homo sapiens) (UniProt P34981); assay: qHTS assay to identify small molecule antagonists of the thyrotropin-releasing hormone receptor (TRHR) signaling pathway (AID 1346877; active means well fitted inhibition curve with a large enough effect in the repeat runs, not every such curve was filed as active; further: series mostly up to about 51 µM)
Method in brief: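 Human TRHR in HEK293 cells; inhibition of the intracellular calcium rise triggered by 1 nM TRH was followed by fluorescence over 3 min. Compounds were run at 15 concentrations, three replicates each.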

[13] = target: Thyrotropin-releasing hormone receptor (Homo sapiens) (UniProt P34981); assay: qHTS assay to identify small molecule agonists of the thyrotropin-releasing hormone receptor (TRHR) signaling pathway (AID 1346891; calls by dose curve;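 further: HEK293 cells expressing TRHR with calcium dye readout; series mostly up to about 58 µM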)
Method in brief: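 HEK293/TRHR cells, 1500 per well, 18 h 37 °C; Ca dye 2 h 37 °C; pin-tool compound addition (agonist mode); kinetic fluorescence 3 min, 1 s reads; 15 concentrations, triplicate.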

[14] = Human pregnane X receptor (PXR) small molecule agonists, qHTS cell viability counter screen (AID 1346977); further: nearly all actives have a fitted effect of over 50% in size
Method in brief: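 Fluorescence read-out (CellTiter-Fluor) of viability in PXR-Luc HepG2 cells, multiplexed with the luciferase agonist read. Compounds in DMSO added after 5hr plating; 24hr total exposure at 37C, 5% CO2.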

[15] = Caspase-3/7 induction in HepG2 cells by small molecules, qHTS assay (AID 1346978); further: nearly all actives have a fitted effect of over 15% in size
Method in brief: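 Caspase-3/7 induction was measured by Caspase-Glo 3/7 luminescence (30 min, room temperature) after a 17 hr compound exposure of wild-type HepG2 cells seeded at 2,000 per well and pre-incubated 5 hr.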

[16] = Caspase-3/7 induction in CHO-K1 cells by small molecules, qHTS cell viability counter screen (AID 1346979); further: nearly all actives have a fitted effect of over 35% in size
Method in brief: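 CHO-K1 wt, 1,500 cells/well; 5hr pre-incubation 37C/5% CO2; compound pin transfer (DMSO); 16hr exposure; CellTiter-Fluor added, 1hr, fluorescence read.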

[17] = Caspase-3/7 induction in CHO-K1 cells by small molecules, qHTS assay (AID 1346980); further: nearly all actives have a fitted effect of over 15% in size
Method in brief: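 Luminescent Caspase-Glo 3/7 read (30min, room temperature) quantified apoptosis induction. Cells were wild-type CHO-K1, treated with compound for 17hr at 37 C and 5% CO2.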

[18] = Caspase-3/7 induction in HepG2 cells by small molecules, qHTS cell viability counter screen (AID 1346981); further: series mostly up to about 92 µM; nearly all actives have a fitted effect of over 30% in size
Method in brief: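 The parent HepG2 line is plated at 2,000 cells per well and rested 5 hr before compound pinning from DMSO stocks. Following a 16-hr treatment at 37 C, a fluorogenic live-cell substrate (CellTiter-Fluor) reports viability after 1 hr.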

[19] = target: Nuclear receptor subfamily 1 group I member 2 (Homo sapiens) (UniProt O75469); assay: Human pregnane X receptor (PXR) small molecule agonists, qHTS assay (AID 1346982); further: nearly all actives have a fitted effect of over 35% in size; further: potency means the concentration at half of the fitted maximal effect
Method in brief: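 After plating in 5% charcoal-stripped FBS and a 5 hr rest, PXR-Luc HepG2 cells received compounds in DMSO. Following 24 hr at 37 C, ONE-Glo was added and light output read.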

[20] = target: Nuclear receptor subfamily 1 group I member 2 (Rattus norvegicus) (UniProt Q9R1A7); assay: Rat pregnane X receptor (rPXR) activation by small molecules, qHTS assay (AID 1346983); details: rPXR luciferase reporter cells, One-Glo luminescence, 24 h; max activation: stronger effect = higher value; further: nearly all actives have a fitted effect of over 20% in size
Method in brief: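 Luminescent readout (One-Glo luciferase, 30 min room temperature) followed 24 hr compound treatment at 37 C of rPXR cells plated 2,000 per well and preincubated 5hr; qHTS format with compounds delivered in DMSO.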
On the % scale 0 is the no-effect control and ±100 the full control effect.

Chain of Thyrotropin-releasing hormone receptor (Homo sapiens) (P34981 whole entry, looked up): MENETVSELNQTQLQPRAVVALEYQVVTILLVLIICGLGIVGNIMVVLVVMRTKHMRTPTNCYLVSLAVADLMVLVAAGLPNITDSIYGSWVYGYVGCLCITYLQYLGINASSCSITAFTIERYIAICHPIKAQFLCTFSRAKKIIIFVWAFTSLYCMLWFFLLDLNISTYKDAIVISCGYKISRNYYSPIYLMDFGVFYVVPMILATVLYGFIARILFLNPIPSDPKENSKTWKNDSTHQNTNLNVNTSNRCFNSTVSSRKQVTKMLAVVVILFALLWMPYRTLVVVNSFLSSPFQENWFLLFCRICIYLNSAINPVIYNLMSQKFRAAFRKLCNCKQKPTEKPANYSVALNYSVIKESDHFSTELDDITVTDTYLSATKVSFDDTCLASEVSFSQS
Chain of Nuclear receptor subfamily 1 group I member 2 (Rattus norvegicus) (Q9R1A7 whole entry, looked up): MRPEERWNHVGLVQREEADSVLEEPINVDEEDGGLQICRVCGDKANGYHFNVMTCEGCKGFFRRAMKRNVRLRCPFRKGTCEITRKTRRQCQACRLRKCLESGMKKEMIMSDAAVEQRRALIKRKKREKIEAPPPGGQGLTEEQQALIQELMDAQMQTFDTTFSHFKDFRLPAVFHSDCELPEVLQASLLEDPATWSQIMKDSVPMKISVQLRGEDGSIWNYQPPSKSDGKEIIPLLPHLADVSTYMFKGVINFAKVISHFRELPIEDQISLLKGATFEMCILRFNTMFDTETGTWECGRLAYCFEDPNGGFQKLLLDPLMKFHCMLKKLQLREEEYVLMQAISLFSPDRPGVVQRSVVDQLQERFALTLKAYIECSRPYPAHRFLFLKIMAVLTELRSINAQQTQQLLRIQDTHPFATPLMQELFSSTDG
Chain of Estrogen receptor (Homo sapiens) (P03372 whole entry, looked up): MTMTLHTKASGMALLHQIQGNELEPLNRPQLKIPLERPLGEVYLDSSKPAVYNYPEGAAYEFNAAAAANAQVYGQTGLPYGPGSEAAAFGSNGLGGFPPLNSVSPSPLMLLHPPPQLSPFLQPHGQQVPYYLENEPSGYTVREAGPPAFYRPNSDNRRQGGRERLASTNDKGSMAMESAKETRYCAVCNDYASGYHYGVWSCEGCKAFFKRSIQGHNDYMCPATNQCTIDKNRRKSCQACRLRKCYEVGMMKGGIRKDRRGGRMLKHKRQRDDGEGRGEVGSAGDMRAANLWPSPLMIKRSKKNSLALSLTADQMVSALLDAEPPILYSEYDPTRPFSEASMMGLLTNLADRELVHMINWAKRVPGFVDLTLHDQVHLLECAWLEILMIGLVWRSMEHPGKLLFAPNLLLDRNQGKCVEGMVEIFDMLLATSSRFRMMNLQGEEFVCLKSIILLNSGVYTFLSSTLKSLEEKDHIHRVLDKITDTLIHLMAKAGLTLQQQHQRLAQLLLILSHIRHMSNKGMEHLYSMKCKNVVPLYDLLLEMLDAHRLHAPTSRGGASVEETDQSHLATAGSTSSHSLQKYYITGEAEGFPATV
Chain of Progesterone receptor (Homo sapiens) (P06401 whole entry, looked up): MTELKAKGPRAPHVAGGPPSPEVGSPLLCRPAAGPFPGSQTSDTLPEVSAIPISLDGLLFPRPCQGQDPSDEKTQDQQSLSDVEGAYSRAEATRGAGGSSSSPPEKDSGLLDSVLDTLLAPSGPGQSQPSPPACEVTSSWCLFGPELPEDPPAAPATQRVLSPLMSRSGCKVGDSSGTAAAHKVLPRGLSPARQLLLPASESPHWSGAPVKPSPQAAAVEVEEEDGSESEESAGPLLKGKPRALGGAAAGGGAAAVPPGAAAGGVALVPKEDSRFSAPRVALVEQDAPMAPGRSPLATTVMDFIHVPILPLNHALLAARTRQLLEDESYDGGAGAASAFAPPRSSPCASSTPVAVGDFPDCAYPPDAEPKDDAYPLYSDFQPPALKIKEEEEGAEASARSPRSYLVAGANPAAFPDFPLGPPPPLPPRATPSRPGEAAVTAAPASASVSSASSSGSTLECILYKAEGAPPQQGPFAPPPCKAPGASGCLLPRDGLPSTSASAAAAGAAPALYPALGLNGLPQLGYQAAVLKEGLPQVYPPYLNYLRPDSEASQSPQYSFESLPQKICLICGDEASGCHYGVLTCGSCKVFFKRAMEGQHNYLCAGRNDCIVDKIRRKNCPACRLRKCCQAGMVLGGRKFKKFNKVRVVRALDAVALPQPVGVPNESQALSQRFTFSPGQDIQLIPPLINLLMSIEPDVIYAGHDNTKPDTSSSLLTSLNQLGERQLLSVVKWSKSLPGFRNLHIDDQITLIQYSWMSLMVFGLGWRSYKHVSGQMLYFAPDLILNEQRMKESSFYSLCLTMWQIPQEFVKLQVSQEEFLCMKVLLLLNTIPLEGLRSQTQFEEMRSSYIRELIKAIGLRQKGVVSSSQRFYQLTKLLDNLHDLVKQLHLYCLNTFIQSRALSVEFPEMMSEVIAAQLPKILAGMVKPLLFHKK
Chain of Nuclear receptor subfamily 1 group I member 2 (Homo sapiens) (O75469 whole entry, looked up): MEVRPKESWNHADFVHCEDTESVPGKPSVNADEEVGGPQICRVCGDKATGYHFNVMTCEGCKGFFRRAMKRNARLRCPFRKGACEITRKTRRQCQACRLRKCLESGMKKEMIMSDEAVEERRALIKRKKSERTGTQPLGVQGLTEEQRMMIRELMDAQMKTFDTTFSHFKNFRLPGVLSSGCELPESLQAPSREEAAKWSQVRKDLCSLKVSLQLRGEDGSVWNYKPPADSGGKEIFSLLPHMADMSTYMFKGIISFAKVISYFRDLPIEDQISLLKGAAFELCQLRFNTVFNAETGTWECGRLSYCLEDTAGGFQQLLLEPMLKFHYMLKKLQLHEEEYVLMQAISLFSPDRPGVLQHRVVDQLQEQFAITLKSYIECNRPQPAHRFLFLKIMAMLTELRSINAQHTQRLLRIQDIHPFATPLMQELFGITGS
Chain of Thyrotropin receptor (Homo sapiens) (P16473 whole entry, looked up): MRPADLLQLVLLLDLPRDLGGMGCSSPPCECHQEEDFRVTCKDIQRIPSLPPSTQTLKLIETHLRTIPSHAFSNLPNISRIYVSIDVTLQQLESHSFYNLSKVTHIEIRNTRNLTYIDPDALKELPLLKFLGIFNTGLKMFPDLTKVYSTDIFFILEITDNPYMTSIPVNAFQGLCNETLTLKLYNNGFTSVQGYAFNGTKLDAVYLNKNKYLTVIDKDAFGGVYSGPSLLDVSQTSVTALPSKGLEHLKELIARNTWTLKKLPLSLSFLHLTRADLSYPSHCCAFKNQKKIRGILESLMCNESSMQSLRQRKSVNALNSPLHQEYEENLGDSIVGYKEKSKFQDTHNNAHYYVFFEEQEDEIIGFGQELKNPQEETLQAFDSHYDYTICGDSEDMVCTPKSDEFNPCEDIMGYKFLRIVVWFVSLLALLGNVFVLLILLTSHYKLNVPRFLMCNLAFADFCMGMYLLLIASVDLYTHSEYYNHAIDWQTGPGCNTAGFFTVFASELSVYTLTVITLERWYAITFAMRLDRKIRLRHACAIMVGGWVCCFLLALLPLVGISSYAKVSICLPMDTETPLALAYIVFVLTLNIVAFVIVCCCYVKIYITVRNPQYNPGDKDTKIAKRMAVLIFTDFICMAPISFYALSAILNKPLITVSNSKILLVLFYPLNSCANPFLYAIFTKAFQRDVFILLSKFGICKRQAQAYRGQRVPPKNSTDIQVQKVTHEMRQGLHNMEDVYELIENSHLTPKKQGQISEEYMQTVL

O=C(OOC(=O)c1ccccc1)c1ccccc1
inactive: Potency [1] | outcome [2] | outcome [3] | outcome [4] | Potency [5] | Potency [6] | outcome [7] | Potency [8] | outcome [9] | outcome [10] | outcome [11] | outcome [12] | Potency [13] | outcome [14] | outcome [15] | Potency [16] | outcome [17] | outcome [18] | Potency [19] | max activation [20] -2.52%

CC1(C)S[C@@H]2[C@H](NC(=O)Cc3ccccc3)C(=O)N2[C@H]1C(=O)O (tested in a mixture with another compound)
inactive: Potency [1] | outcome [2] | outcome [3] | outcome [4] | Potency [5] | Potency [6] | outcome [7] | Potency [8] | outcome [9] | outcome [10] | outcome [11] | outcome [12] | Potency [13] | outcome [14] | outcome [15] | Potency [16] | outcome [17] | outcome [18]

CCCCN(CCCC)CCCCCCN(CCCC)CCCC
inactive: Potency [1] | outcome [2] | outcome [3] | outcome [4] | Potency [5] | Potency [6] | outcome [7] | Potency [8] | outcome [9] | outcome [10] | outcome [11] | outcome [12] | Potency [13] | outcome [14] | outcome [15] | Potency [16] | outcome [17] | outcome [18] | Potency [19]

CC(=O)Nc1ccc(S(=O)(=O)Nc2cc(C)on2)cc1
inactive: Potency [1] | outcome [2] | outcome [3] | outcome [4] | Potency [5] | Potency [6] | outcome [7] | Potency [8] | outcome [10] | outcome [12] | Potency [13] | outcome [14] | outcome [15] | Potency [16] | outcome [17] | outcome [18] | Potency [19]

CCC(=O)OCCOc1ccccc1
inactive: Potency [1] | outcome [2] | outcome [3] | outcome [4] | Potency [5] | Potency [6] | outcome [7] | Potency [8] | outcome [9] | outcome [10] | outcome [12] | Potency [13] | outcome [14] | outcome [15] | Potency [16] | outcome [17] | outcome [18] | Potency [19]

NS(=O)(=O)c1cc2c(cc1C(F)(F)F)NCNS2(=O)=O
inactive: Potency [1] | outcome [2] | outcome [3] | outcome [4] | Potency [5] | Potency [6] | outcome [7] | Potency [8] | outcome [9] | outcome [10] | outcome [11] | Potency [13] | outcome [14] | outcome [15] | outcome [17] | outcome [18] | Potency [19] | max activation [20] -2.82%

CC/C=C/CCCCCCCCCCOC(C)=O
inactive: Potency [1] | outcome [2] | outcome [3] | outcome [4] | Potency [5] | Potency [6] | outcome [7] | Potency [8] | outcome [9] | outcome [11] | outcome [14] | outcome [15] | Potency [16] | outcome [17] | outcome [18] | Potency [19]

COC(=O)c1ccc(NC(C)=O)cc1OC
inactive: Potency [1] | outcome [2] | outcome [3] | outcome [4] | Potency [5] | Potency [6] | outcome [7] | Potency [8] | outcome [9] | outcome [10] | outcome [11] | outcome [12] | Potency [13] | outcome [14] | outcome [15] | Potency [16] | outcome [17] | outcome [18] | Potency [19]

CCCCC(O)/C=C(C)/C=C/C=C/C(=O)N1CCCC1=O (stereo not drawn)
inactive: Potency [1] | outcome [2] | outcome [3] | outcome [4] | Potency [5] | Potency [6] | outcome [7] | outcome [10] | outcome [12] | Potency [13] | outcome [14] | outcome [15] | Potency [16] | outcome [17] | outcome [18] | Potency [19]

CCCCC(CC)CCC(CC(C)C)OS(=O)(=O)O (stereo not drawn)
inactive: Potency [1] | outcome [2] | outcome [3] | outcome [4] | Potency [5] | Potency [6] | outcome [7] | Potency [8] | outcome [9] | outcome [10] | outcome [11] | outcome [14] | outcome [17] | outcome [18] | Potency [19] | max activation [20] -2.27%

CC(=O)Nc1ccc(OCCOCCOc2ccc(NC(C)=O)cc2)cc1
inactive: Potency [1] | outcome [2] | outcome [3] | outcome [4] | Potency [5] | Potency [6] | outcome [7] | Potency [8] | outcome [10] | outcome [11] | outcome [14] | outcome [15] | Potency [16] | outcome [17] | outcome [18] | Potency [19] | max activation [20] -0.187%

CCc1ccc(CC)cc1
inactive: Potency [1] | outcome [2] | outcome [3] | outcome [4] | Potency [5] | Potency [6] | outcome [7] | Potency [8] | outcome [9] | outcome [10] | outcome [11] | outcome [12] | Potency [13] | outcome [14] | outcome [15] | Potency [16] | outcome [17] | outcome [18] | Potency [19]

CC(=O)Oc1ccc(C(C)=O)cc1
inactive: Potency [1] | outcome [2] | outcome [3] | outcome [4] | Potency [5] | Potency [6] | Potency [8] | outcome [10] | outcome [11] | outcome [12] | Potency [13] | outcome [14] | outcome [15] | Potency [16] | outcome [17] | outcome [18] | Potency [19]

N[C@H]1C(O)O[C@H](CO)[C@@H](O)[C@@H]1O (stereo partly drawn)
inactive: Potency [1] | outcome [2] | outcome [3] | outcome [4] | Potency [5] | Potency [6] | outcome [7] | Potency [8] | outcome [9] | outcome [10] | outcome [11] | outcome [12] | Potency [13] | outcome [14] | outcome [15] | Potency [16] | outcome [17] | outcome [18] | Potency [19] | max activation [20] 3.63%

CC(=O)/C=C/C=C1/C2CCC(C2)C1(C)C (stereo not drawn)
active: Potency [19] 3.76 µM
inactive: Potency [1] | outcome [2] | outcome [3] | outcome [4] | Potency [5] | Potency [6] | outcome [7] | Potency [8] | outcome [10] | outcome [11] | outcome [12] | Potency [13] | outcome [14] | outcome [15] | Potency [16] | outcome [17] | outcome [18]

Source: PubChem BioAssay (Tox21)
